UHRF1 MBD2 ctr: UHRF1 methyl-DNA binding inhibition | Q96T88 | UHRF1 binding to methylated oligo, TR-FRET | inhibition, % at 4.4 µM | 0.75% of 370,000 active; in the data active = inhibition above about 21%;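 also: UHRF1 SRA domain binding a hemimethylated CpG hairpin DNA probe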
Neddylation inh: blocks human cullin neddylation; 0.58% of 360,000 active; calls only at 25 µM; P61081+Q13564; TR-FRET cullin neddylation, biochemical; in the data active = inhibition above about 36%
UBC13 inh: human UBC13 polyubiquitination inhibition; P61088; UBC13 polyubiquitin chain formation, TR-FRET; inhibition, % at 20 µM; 0.47% of 330,000 active; AID 485273; in the data active = inhibition above about 45%, passing the limit was not always enough; inconclusive = no clear call, values can overlap the other calls
MBD2 inh: MBD2-methylated oligo binding inhibition; Q9UBB5; TR-FRET, MBD2 binding to methylated oligonucleotide; inhibition, % at 4.4 µM; 0.31% of 370,000 active; AID 686964; in the data active = inhibition above about 13%
Casp3 counter: counter-screen for UBC13 inhibitors: human caspase-3 inhibition | shares compounds with UBC13 inh | Recombinant caspase-3, Caspase-Glo 3/7 luminescence, 60 min | inhibition, % at 20 µM | 4% of 1,400 active | AID 488856;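 active = mean inhibition across replicates above about 26%, limit read from the data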
UBC13 conf: human UBC13 polyubiquitin inhibition, confirmed | shares compounds with UBC13 inh | UBC13 polyubiquitination, TR-FRET, biochemical | inhibition, % at 10 µM | 68% of 1,400 active | AID 488859; in the data active = inhibition above about 45%; inconclusive = no clear call, values can overlap the other calls
Hits are given with their value. A selection: hits, their analogues and other compounds. The true share with any hit is near 1.8%.

What do the screens show for `CC(C)C(NC(=O)C1CCCCC1)C(=O)NCc1ccccn1` (centres undefined)?
UHRF1 MBD2 ctr: inactive; Neddylation inh: inactive; UBC13 inh: inactive; MBD2 inh: inactive

How did COC(=O)c1ccc(OC(=O)N2CCOCC2)cc1 do in these assays?
UHRF1 MBD2 ctr: inactive; Neddylation inh: inactive; UBC13 inh: inactive; MBD2 inh: inactive

How did O=C1N[C@@H](c2ccccc2)COC(=O)[C@@H](Cc2ccc(F)cc2)C/C=C\C[C@@H]1CC(=O)N(CCO)Cc1ccccc1 do in these assays?
UHRF1 MBD2 ctr: inactive; Neddylation inh: inactive; UBC13 inh: inactive; MBD2 inh: inactive

How did CCC[C@@H](CN1CCC[C@H]1CN1C(N)=NC[C@@H]1Cc1ccccc1)N1C[C@@H]([C@H](C)CC)N(CCCC2CCCC2)C1=N do in these assays?
Neddylation inh: inactive; UBC13 inh: 91; Casp3 counter: inactive; UBC13 conf: 85

What do the screens show for `Oc1cccc(NC(=S)N=Nc2c(O)[nH]c3ccc(Br)cc23)c1`?
UHRF1 MBD2 ctr: inactive; Neddylation inh: inactive; UBC13 inh: 86; MBD2 inh: inactive; Casp3 counter: inactive; UBC13 conf: inconclusive

Results for CCC(C(=O)OCC(=O)c1ccc(OC)cc1OC)c1ccccc1 (centres undefined) ?
UHRF1 MBD2 ctr: inactive; Neddylation inh: inactive; UBC13 inh: inactive; MBD2 inh: inactive

Results for CC(CC(=O)Nc1cccnc1)c1ccccc1 (centres undefined) ?
UHRF1 MBD2 ctr: inactive; Neddylation inh: inactive; UBC13 inh: inactive; MBD2 inh: inactive

Results for CCC[C@@H](CN1CCC[C@H]1CN1C(N)=NC[C@@H]1Cc1ccccc1)N1C[C@@H]([C@H](C)CC)N(CCc2ccc(Cl)c(Cl)c2)C1=N ?
Neddylation inh: inactive; UBC13 inh: 74; Casp3 counter: inactive; UBC13 conf: 74

What do the screens show for `Cc1ccc(NC(=O)CSc2ncnc3ccccc23)cc1S(=O)(=O)N1CCOCC1`?
UHRF1 MBD2 ctr: inactive; Neddylation inh: inactive; UBC13 inh: 50.7; MBD2 inh: inactive; Casp3 counter: inactive; UBC13 conf: inactive

Results for Cc1cc(C)n2nc(C(=O)Nc3ccc4c(c3)OCCO4)nc2n1 ?
UHRF1 MBD2 ctr: inactive; Neddylation inh: inactive; UBC13 inh: inactive; MBD2 inh: inactive

Results for COC(=O)c1c(NC(=O)c2cccc(N3C(=O)CCC3=O)c2)sc2c1CCN(C(C)=O)C2 ?
UHRF1 MBD2 ctr: inactive; Neddylation inh: inactive; UBC13 inh: inactive; MBD2 inh: inactive

What do the screens show for `CCC[C@@H](CN1CCC[C@H]1CN1C(N)=NC[C@@H]1Cc1ccccc1)N1C[C@@H](Cc2ccccc2)N(CCCC2CCCC2)C1=N`?
Neddylation inh: inactive; UBC13 inh: 65; Casp3 counter: inactive; UBC13 conf: 58

How did NC(=S)N=Nc1c(O)[nH]c2cc(F)c(F)cc12 do in these assays?
UHRF1 MBD2 ctr: inactive; Neddylation inh: inactive; UBC13 inh: 82; MBD2 inh: inactive; Casp3 counter: inactive; UBC13 conf: 99

What do the screens show for `CCN(CC)C(=O)C1CCC(CNS(=O)(=O)c2cccc3cccnc23)CC1` (centres undefined)?
UHRF1 MBD2 ctr: inactive; Neddylation inh: inactive; UBC13 inh: inactive; MBD2 inh: inactive

What do the screens show for `Cc1cc(=O)oc2c(CN3CCCCC3)c(O)ccc12`?
UHRF1 MBD2 ctr: inactive; MBD2 inh: inactive

How did CCOC(=O)CSc1nc2ccccc2c(=O)n1CCCCCC(=O)NCc1ccco1 do in these assays?
UHRF1 MBD2 ctr: inactive; Neddylation inh: inactive; UBC13 inh: 46.6; MBD2 inh: inactive; Casp3 counter: inactive; UBC13 conf: 47.0

Results for COc1cc(-c2cc(=O)c3c(O)c(OC)c(OC)cc3o2)cc(OC)c1O ?
UHRF1 MBD2 ctr: inactive; Neddylation inh: inactive; UBC13 inh: 49; MBD2 inh: inactive; Casp3 counter: inactive; UBC13 conf: inactive

Results for Cc1cc(C)cc(NC(=O)Nc2ccc(S(=O)(=O)Nc3cc(C)on3)cc2)c1 ?
Neddylation inh: inactive; UBC13 inh: inactive

How did CC(C)[C@H](CN1CCC[C@H]1CN1C(N)=NC[C@H]1C(C)C)N1C[C@@H](Cc2ccccc2)N(CCCC2CCCC2)C1=N do in these assays?
Neddylation inh: inactive; UBC13 inh: 70; Casp3 counter: inactive; UBC13 conf: 69

Results for Cc1ccnc(NCc2c(O)ccc3ccccc23)c1 ?
UHRF1 MBD2 ctr: inactive; Neddylation inh: inactive; UBC13 inh: 54; MBD2 inh: inactive; Casp3 counter: inactive; UBC13 conf: 76
